This passage reports log2 fold change results from the supplement of paper PMC10849652.

What all share (assay): log2 fold change, soluble protein after heating vs DMSO (PISA); higher = thermal stabilisation; K562 lysate, 10 uM; active = over 0.2 and 3.5 SD of the protein, either way, in both replicates (recomputed)
Compound in test [1]: Cc1cn(-c2cc(NC(=O)c3ccc(C)c(Nc4nccc(-c5cccnc5)n4)c3)cc(C(F)(F)F)c2)cn1 [nilotinib]
The essentials: (§1)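 To prepare the extract, K562 pellets were dounce-homogenised in PBS pH 7.4 with 1 mM MgCl2, giving crude material at 1 mg/mL protein. This was treated with 10 μM compound for 30 min, then heated in aliquots for 3 min over 48°C-58°C before pooling and addition of NP-40 to 0.5% at 4°C. Centrifugation at 21,000xg for 90 min left soluble protein in the supernatant, which TMTpro 16plex LC-MS/MS quantified with equalised channel sums. Results are log-two fold changes in thermal stability compared with solvent controls, from duplicates.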

Compound in test [2]: Cc1nc(Nc2n[nH]c3c2CN(C(=O)N[C@H](CN(C)C)c2ccccc2)C3(C)C)c2sccc2n1
In a few lines:
as §1

Compound in test [3]: Cc1nc(Nc2ncc(C(=O)Nc3c(C)cccc3Cl)s2)cc(N2CCN(CCO)CC2)n1 [dasatinib]
In a few lines:
as §1

Compound in test [4]: Cc1ncc(-c2ccnc(Nc3ccc(S(C)(=O)=O)cc3)n2)n1C(C)C
In a few lines: as §1

Compound in test [5]: Cn1cc(-c2ccc3c(c2)CCN3C(=O)Cc2cccc(C(F)(F)F)c2)c2c(N)ncnc21
The essentials:
as §1

Compound in test [6]: Cn1cc(CNCC2CCN(c3ncc(C(=O)NO)cn3)CC2)c2ccccc21 [quisinostat]
The essentials:
as §1

Compound in test [7]: Cn1cncc1[C@@](N)(c1ccc(Cl)cc1)c1ccc2c(c1)c(-c1cccc(Cl)c1)cc(=O)n2C [tipifarnib]
In a few lines: as §1

Compound in test [8]: NC(=O)Nc1cc(-c2cccc(F)c2)sc1C(=O)N[C@H]1CCCNC1
The essentials: as §1

Compound in test [9]: NC(=O)c1cnc(N[C@@H]2CCCC[C@@H]2N)nc1Nc1cccc(-n2nccn2)c1
The essentials:
as §1

Compound in test [10]: NC1(c2ccc(-c3nc4ccn5c(=O)[nH]nc5c4cc3-c3ccccc3)cc2)CCC1
In a few lines: as §1

Compound in test [11]: NCC(=O)Nc1ccc(-n2nc(C(F)(F)F)cc2-c2ccc3c(ccc4ccccc43)c2)cc1
The essentials:
as §1

Compound in test [12]: O=C(CCCCCCC(=O)Nc1ccccc1)NO [vorinostat]
In a few lines:
as §1

Compound in test [13]: O=C(O)c1ccc2c(c1)nc(Nc1cccc(Cl)c1)c1ccncc12 [silmitasertib]
In a few lines: as §1

Compound in test [14]: O=C1NC(=O)C(c2cnc3ccccn23)=C1c1cn2c3c(cc(F)cc13)CN(C(=O)N1CCCCC1)CC2
The essentials: as §1

Compound in test [15]: c1cn2cc(-c3ccc4cn[nH]c4c3)nc(Nc3ccc(N4CCOCC4)cc3)c2n1 [entospletinib]
The essentials: as §1

Of roughly 8,800 targets only a part is listed; those with a hit were picked by preference. About 0.5% of all pairs of compound and target were hits. A number with no mark means an inactive call.

UniProt Q9H3K6, sequence (Q9H3K6 whole entry, looked up): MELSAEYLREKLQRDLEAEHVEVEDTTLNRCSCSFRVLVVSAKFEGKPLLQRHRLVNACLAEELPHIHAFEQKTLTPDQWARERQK
UniProt O75081, sequence (O75081 whole entry, looked up): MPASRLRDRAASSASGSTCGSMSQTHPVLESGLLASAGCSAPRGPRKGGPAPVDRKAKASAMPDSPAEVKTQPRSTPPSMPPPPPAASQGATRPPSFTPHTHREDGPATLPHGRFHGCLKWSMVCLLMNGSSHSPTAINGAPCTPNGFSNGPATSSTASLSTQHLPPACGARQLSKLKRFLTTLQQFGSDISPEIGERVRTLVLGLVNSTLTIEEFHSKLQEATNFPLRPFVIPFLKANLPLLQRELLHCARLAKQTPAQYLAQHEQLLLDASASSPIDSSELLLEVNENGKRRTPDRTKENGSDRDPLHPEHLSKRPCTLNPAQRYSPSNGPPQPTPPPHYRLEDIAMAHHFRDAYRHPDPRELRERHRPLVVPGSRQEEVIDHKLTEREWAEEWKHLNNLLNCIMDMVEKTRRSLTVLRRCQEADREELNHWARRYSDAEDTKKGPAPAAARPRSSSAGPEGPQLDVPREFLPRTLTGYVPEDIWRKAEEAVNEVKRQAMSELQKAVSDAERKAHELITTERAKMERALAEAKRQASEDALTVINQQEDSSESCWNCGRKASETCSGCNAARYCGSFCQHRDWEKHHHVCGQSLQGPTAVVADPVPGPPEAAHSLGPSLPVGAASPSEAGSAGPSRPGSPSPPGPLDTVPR
UniProt Q14012, sequence (Q14012 whole entry, looked up): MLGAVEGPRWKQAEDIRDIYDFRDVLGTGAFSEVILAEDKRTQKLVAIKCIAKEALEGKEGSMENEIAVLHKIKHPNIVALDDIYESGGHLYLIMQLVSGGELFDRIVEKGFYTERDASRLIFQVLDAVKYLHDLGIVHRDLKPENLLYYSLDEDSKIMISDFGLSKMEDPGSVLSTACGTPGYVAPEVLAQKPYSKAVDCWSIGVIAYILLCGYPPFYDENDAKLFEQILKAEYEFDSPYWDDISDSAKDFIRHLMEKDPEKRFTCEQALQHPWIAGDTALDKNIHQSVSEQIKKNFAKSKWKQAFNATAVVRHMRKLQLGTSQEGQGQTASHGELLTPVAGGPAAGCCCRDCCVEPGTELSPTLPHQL
UniProt Q9Y2V0, sequence (Q9Y2V0 whole entry, looked up): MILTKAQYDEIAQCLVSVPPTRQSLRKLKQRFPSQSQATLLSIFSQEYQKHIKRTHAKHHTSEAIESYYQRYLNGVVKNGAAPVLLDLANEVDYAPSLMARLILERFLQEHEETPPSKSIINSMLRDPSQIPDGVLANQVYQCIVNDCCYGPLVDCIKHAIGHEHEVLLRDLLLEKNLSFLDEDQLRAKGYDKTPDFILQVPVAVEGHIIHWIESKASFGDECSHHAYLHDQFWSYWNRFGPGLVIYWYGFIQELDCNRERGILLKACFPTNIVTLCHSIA
UniProt Q14692, sequence (Q14692 whole entry, looked up): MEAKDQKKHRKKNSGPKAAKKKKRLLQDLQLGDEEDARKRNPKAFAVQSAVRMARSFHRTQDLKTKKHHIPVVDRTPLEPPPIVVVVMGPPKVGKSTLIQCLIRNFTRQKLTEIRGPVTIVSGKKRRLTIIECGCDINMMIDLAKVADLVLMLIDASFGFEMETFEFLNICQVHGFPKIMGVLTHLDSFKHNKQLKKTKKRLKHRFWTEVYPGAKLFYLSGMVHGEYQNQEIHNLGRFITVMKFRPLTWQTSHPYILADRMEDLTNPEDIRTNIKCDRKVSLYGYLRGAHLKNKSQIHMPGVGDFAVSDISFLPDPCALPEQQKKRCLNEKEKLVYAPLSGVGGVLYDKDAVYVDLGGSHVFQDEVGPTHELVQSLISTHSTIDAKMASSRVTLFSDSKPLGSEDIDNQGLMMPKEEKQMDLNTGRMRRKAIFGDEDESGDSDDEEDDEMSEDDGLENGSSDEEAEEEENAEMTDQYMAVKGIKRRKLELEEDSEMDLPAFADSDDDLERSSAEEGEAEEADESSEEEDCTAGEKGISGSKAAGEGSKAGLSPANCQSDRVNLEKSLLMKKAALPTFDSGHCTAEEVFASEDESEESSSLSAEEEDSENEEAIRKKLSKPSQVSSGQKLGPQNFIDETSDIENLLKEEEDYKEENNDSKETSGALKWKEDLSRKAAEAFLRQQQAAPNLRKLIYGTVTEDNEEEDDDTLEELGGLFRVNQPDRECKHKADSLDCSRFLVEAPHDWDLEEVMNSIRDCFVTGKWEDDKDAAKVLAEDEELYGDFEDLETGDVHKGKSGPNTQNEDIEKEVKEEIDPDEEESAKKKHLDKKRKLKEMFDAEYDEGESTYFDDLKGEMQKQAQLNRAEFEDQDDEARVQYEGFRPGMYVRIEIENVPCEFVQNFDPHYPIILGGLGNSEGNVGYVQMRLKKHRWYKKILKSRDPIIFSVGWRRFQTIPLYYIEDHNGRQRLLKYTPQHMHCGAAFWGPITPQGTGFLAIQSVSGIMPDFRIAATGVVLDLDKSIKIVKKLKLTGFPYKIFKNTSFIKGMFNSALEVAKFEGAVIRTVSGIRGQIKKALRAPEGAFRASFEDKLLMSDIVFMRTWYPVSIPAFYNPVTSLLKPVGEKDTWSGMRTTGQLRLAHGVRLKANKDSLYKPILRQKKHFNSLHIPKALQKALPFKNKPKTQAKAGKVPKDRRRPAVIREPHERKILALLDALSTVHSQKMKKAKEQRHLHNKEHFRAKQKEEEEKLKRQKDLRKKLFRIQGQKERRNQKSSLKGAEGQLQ
UniProt Q12981, sequence (Q12981 whole entry, looked up): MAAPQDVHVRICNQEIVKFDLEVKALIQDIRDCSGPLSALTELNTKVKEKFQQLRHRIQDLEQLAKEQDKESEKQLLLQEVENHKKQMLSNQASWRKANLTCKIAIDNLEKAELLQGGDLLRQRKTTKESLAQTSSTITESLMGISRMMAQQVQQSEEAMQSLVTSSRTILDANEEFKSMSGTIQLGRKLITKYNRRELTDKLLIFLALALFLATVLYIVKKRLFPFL
UniProt P21127, sequence (P21127 whole entry, looked up): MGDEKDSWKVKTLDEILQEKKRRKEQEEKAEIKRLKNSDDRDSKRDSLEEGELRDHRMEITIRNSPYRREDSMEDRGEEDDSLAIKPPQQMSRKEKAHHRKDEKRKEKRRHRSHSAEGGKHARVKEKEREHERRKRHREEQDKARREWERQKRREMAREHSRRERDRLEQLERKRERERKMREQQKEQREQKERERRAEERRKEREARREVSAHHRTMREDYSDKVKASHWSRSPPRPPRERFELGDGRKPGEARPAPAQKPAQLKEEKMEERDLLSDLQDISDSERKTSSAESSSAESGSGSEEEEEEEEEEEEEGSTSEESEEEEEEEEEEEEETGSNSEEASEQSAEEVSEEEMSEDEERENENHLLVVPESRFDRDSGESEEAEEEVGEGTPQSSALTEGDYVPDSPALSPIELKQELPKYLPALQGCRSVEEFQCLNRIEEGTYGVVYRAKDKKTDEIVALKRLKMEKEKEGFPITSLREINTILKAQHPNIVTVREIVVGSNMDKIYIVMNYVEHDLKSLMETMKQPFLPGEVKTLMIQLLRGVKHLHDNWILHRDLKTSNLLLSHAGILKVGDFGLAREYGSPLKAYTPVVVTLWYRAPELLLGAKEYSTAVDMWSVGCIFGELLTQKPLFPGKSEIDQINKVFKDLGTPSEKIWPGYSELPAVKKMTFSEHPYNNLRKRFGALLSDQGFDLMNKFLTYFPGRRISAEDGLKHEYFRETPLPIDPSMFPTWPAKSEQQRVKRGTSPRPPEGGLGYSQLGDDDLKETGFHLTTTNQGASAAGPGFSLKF
UniProt Q9Y2V2, sequence (Q9Y2V2 whole entry, looked up): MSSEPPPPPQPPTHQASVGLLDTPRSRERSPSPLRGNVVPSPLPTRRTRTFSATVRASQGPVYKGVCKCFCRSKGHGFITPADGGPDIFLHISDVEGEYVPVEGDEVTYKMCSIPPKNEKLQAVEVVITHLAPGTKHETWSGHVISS

In the case of C15orf41 (UniProt Q9Y2V0), the log2 fold change in [1] is -0.041; in test [2], 0; in [3], 0.09; in test [4], 0.038; in test [5] it was -0.036; in test [6] it was -0.023. Also, the log2 fold change in [7] was -0.014; in [8], 0.076; in [9], 0.024; in [10] it was 0; in test [11] it was -0.124; in [12], -0.362 (active). Moreover, the log2 fold change in test [13] was -0.011; in test [14], -0.012; in [15], 0.04.
Regarding BMS1 (UniProt Q14692), the log2 fold change is 0.024 in test [1]; 0.024 in test [2]; -0.02 in test [3]; -0.045 in test [4]; -0.01 in [5]; -0.097 in test [6]. Further, the log2 fold change was 0 in [7]; 0.006 in test [8]; 0.015 in test [9]; -0.019 in [10]; 0.024 in test [11]; -0.037 in test [12]. Besides, the log2 fold change was 0.04 in [13], 0.033 in test [14] and 0.045 in [15].
Take ATR (UniProt Q13535): the log2 fold change is -0.075 in [1]; 0.002 in test [2]; 0.001 in [3]; 0.013 in test [4]; 0.001 in test [5]; -0.219 in [6]. Also, the log2 fold change is -0.032 in [7]; 0.047 in test [8]; 0.014 in [9]; -0.085 in test [10]; 0.044 in test [11]; -0.131 in [12]. Besides, the log2 fold change in [13] was 0.509 (active); in test [14], -0.01; in test [15], 0.046.
For CARHSP1 (UniProt Q9Y2V2), the log2 fold change was 0.037 in test [1]; -0.037 in test [2]; 0.017 in test [3]; -0.004 in test [4]; -0.04 in test [5]; -0.006 in [6]. Further, the log2 fold change in test [7] was 0.035; in test [8], -0.034; in [9], -0.026; in test [10], -0.001; in test [11] it was 0.045; in test [12], 0.052. The log2 fold change in [13] is -0.006; in test [14], 0.056; in test [15], -0.049.
In the case of BNIP1 (UniProt Q12981), the log2 fold change in [1] is -0.004; in test [2], -0.037; in test [3] it was -0.005; in [4] it was -0.028; in [5], -0.045; in test [6], -0.014. The log2 fold change in test [7] is -0.046; in test [8], -0.034; in test [9] it was -0.033; in test [10], 0.057; in test [11], -0.013; in [12], -0.049. For the same target, the log2 fold change in [13] was 0.066; in test [14], -0.026; in [15] it was -0.051.
In the case of CBFA2T3 (UniProt O75081), the log2 fold change was -0.018 in [1]; 0.02 in test [2]; -0.026 in test [3]; -0.019 in test [4]; -0.008 in test [5]; -0.07 in test [6]. Moreover, the log2 fold change in test [7] is -0.047; in test [8], 0.043; in test [9], 0; in test [10], 0.001; in test [11], -0.004; in test [12] it was -0.4 (active). In addition, the log2 fold change is 0.009 in test [13], -0.019 in test [14] and -0.012 in test [15].
CAMK1 (UniProt Q14012): the log2 fold change was -0.086 in [1]; 0.04 in test [2]; 0.021 in test [3]; 0.064 in [4]; 0.008 in [5]; -0.12 in test [6]. Moreover, the log2 fold change is -0.071 in test [7]; 0.194 in [8]; 0.018 in test [9]; -0.023 in test [10]; -0.13 in [11]; 0.027 in test [12]. In addition, the log2 fold change is -0.059 in test [13], 0.062 in test [14] and 0.115 in [15].
Turning to CDK11B (UniProt P21127), the log2 fold change in [1] was -0.006; in test [2], -0.015; in test [3] it was -0.028; in test [4], 0.087; in test [5], 0.068; in [6] it was -0.023. Besides, the log2 fold change was 0.01 in test [7]; 0.018 in test [8]; 0.009 in test [9]; -0.018 in [10]; 0.009 in test [11]; -0.115 in test [12]. Besides, the log2 fold change in [13] is 0.065; in test [14], -0.023; in test [15], 0.255 (active).
For BOLA2 (UniProt Q9H3K6), the log2 fold change in test [1] was 0.039; in test [2], -0.036; in [3], -0.002; in test [4], -0.021; in test [5], 0.009; in [6], 0.063. The log2 fold change in [7] was 0.01; in test [8], -0.042; in test [9], -0.013; in [10], 0.096; in [11], -0.085; in [12], 0.1. The log2 fold change in [13] is 0.039; in test [14], -0.039; in test [15], -0.015.
